Measurements: publication PMC7862700, “An all-to-all approach to the identification of sequence-specific readers for epigenetic DNA modifications on cytosine”

How the values were obtained:
Assay in all cases: DAPPL (digital affinity profiling via proximity ligation, sequencing); 10 mM Tris-HCl pH 7.5, 50 mM NaCl, 1 mM DTT, 4% glycerol, room temperature, 30 min; GST-TFs on glutathione beads, 16-mer random dsDNA library, 0.1% formaldehyde crosslink after washing; high values mean tight binding
Conditions in all cases: protein: recombinant; tags: N-terminal GST; dsDNA, one strand shown
[1] = molecular target: T1, FLI1 (Homo sapiens, UniProt Q01543 1-452)
T1 sequence: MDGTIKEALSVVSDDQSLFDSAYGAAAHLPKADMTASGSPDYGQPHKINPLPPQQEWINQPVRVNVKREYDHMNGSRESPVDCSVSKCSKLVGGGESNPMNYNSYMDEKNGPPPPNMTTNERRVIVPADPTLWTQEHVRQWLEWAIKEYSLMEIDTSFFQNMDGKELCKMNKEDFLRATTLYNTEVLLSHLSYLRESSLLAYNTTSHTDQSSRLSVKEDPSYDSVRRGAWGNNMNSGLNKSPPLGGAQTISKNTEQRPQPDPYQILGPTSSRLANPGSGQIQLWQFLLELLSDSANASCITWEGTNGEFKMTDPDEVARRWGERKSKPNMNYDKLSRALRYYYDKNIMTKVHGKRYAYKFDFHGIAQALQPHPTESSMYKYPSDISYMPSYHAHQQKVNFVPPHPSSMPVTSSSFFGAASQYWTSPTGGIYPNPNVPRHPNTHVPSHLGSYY
How it was run: (§1)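 Each value of binding signal is a hexamer's read frequency for a factor divided by the same hexamer's frequency in the tag-only sample. Barcoded, bead-captured GST fusions of human transcription factors made in yeast were pooled with that sample and incubated with 200 nmole of a random double-stranded 16-mer DNA library in Tris/NaCl/DTT/glycerol buffer at room temperature for 30 min. Washing, 0.1% formaldehyde crosslinking, proximity ligation, PCR and Illumina NextSeq500 sequencing followed.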

[2] = molecular target: T2, ELK1 (Homo sapiens, UniProt P19419 1-428)
T2 sequence: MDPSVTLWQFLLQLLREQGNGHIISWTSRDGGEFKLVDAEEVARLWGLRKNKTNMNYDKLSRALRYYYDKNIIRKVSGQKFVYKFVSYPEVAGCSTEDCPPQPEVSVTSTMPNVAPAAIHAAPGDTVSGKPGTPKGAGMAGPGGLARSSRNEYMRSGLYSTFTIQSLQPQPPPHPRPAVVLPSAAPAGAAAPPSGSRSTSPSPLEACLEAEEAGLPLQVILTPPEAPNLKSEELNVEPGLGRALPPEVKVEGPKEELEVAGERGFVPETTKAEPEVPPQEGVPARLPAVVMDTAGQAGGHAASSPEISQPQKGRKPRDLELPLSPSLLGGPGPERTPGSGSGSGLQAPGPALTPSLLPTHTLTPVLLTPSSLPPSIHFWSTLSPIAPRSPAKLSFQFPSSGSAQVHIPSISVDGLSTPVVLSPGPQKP
How it was run: as §1

[3] = molecular target: T3, GABPA (Homo sapiens, UniProt Q06546 1-454)
T3 sequence: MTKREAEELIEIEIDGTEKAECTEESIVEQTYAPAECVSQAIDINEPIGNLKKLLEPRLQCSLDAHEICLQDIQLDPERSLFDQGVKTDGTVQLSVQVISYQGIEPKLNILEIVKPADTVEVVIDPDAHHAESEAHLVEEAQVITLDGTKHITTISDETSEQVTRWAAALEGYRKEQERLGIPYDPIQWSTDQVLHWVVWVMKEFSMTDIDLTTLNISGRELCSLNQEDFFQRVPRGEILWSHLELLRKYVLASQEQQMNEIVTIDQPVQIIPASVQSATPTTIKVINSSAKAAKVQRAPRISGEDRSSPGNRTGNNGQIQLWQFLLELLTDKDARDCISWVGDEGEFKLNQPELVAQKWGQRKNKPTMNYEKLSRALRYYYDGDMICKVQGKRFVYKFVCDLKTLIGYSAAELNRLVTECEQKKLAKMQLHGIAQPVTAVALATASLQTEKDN
How it was run: as §1

[4] = molecular target: T4, ERG (Homo sapiens, UniProt P11308 1-479)
T4 sequence: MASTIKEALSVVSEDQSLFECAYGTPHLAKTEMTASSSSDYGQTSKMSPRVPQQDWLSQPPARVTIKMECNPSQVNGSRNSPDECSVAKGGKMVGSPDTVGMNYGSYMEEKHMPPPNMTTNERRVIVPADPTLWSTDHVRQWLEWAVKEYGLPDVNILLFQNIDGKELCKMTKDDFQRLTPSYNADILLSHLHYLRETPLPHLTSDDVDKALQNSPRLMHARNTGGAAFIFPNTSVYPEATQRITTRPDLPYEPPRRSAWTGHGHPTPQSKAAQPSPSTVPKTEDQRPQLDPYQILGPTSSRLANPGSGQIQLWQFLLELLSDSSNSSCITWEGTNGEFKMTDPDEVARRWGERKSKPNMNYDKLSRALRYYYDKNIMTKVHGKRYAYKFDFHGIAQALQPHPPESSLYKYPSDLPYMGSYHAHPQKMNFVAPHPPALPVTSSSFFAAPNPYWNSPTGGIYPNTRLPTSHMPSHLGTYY
How it was run: as §1

[5] = molecular target: ELF1 (Homo sapiens, UniProt P32519 1-619)
Sequence of ELF1 (P32519 whole entry): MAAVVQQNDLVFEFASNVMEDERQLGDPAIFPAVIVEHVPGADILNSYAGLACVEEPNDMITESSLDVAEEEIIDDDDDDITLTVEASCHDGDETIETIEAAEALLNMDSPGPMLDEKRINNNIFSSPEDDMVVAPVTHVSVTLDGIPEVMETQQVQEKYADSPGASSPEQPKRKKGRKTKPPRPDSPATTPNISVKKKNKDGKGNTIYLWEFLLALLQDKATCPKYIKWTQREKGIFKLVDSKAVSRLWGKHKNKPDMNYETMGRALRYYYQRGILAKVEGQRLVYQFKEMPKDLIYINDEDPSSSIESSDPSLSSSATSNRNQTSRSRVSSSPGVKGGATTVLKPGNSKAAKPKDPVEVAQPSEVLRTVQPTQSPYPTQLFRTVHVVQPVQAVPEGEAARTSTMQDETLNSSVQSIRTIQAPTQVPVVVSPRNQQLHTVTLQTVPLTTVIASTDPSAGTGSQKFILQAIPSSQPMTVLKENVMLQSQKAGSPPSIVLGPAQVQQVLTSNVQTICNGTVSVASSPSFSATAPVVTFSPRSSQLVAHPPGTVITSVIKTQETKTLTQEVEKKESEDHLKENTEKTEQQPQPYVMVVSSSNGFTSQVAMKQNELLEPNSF
How it was run: as §1

[6] = molecular target: T5, EHF (Homo sapiens, UniProt Q9NZC4 1-300)
T5 sequence: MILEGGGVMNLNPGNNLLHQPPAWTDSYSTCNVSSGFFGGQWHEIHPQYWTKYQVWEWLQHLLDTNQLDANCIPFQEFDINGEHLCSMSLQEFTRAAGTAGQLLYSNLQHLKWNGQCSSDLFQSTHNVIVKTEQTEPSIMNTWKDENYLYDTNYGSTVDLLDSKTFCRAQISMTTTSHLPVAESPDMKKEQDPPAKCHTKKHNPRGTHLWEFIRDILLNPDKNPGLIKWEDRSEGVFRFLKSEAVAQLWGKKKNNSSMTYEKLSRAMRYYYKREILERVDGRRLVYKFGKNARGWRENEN
How it was run: as §1

[7] = molecular target: SPI1 (Homo sapiens, UniProt P17947 1-270)
How it was run: as §1

[8] = molecular target: SPIB (Homo sapiens, UniProt Q01892 1-262)
Sequence of SPIB (Q01892 whole entry): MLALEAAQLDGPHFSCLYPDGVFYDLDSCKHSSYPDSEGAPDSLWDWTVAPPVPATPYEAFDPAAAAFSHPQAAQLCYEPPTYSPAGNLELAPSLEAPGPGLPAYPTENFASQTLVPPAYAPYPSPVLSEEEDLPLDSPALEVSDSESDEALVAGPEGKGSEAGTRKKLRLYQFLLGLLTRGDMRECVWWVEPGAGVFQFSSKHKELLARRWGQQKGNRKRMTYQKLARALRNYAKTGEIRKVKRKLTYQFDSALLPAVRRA
How it was run: as §1

[9] = molecular target: T6, ELK3 (Homo sapiens, UniProt P41970 1-407)
T6 sequence: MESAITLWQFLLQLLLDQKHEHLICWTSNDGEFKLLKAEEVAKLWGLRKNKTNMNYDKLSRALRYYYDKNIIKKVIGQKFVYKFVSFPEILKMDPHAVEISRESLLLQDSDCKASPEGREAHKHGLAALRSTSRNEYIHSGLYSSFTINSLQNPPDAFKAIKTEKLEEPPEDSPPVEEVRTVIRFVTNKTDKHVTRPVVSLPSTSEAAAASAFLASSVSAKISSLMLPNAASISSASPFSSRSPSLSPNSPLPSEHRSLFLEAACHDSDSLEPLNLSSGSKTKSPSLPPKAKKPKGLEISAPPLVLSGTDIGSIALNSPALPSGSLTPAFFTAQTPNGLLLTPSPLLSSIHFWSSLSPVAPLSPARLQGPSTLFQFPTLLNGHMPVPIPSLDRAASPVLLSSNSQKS
How it was run: as §1

[10] = molecular target: T7, FEV (Homo sapiens, UniProt Q99581 1-238)
T7 sequence: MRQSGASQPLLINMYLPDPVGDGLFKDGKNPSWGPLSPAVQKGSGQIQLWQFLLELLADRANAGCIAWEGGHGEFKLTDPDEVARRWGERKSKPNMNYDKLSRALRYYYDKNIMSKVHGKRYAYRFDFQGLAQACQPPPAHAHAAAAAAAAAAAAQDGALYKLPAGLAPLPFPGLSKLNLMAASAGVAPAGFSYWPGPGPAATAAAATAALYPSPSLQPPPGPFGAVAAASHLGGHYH
How it was run: as §1

[11] = molecular target: ETV5 (Homo sapiens, UniProt P41161 1-510)
Sequence of ETV5 (P41161 whole entry): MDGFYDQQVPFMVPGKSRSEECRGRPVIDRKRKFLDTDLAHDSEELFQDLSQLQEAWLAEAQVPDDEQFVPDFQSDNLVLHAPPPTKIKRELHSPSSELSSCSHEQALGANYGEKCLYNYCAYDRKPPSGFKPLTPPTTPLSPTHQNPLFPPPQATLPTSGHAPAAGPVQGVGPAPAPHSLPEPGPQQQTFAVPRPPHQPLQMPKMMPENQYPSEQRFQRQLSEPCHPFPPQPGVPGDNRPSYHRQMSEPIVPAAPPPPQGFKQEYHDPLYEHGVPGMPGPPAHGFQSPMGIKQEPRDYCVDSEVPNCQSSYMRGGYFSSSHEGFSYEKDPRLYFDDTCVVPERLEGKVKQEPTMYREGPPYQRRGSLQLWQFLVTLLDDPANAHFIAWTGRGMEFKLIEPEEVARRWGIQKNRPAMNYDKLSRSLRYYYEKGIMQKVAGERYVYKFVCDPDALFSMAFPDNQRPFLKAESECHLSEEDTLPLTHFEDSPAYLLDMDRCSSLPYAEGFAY
How it was run: as §1

[12] = molecular target: T8, SPIC (Homo sapiens, UniProt Q8N5J4 1-248)
T8 sequence: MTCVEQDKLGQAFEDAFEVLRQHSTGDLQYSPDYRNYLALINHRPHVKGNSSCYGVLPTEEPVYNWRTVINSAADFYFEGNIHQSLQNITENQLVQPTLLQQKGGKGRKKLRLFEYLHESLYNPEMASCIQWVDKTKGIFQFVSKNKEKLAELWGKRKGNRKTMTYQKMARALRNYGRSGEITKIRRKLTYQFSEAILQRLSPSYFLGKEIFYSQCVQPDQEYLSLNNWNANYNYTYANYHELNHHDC
How it was run: as §1

[13] = molecular target: ELF4 (Homo sapiens, UniProt Q99607 1-663)
Sequence of ELF4 (Q99607 whole entry): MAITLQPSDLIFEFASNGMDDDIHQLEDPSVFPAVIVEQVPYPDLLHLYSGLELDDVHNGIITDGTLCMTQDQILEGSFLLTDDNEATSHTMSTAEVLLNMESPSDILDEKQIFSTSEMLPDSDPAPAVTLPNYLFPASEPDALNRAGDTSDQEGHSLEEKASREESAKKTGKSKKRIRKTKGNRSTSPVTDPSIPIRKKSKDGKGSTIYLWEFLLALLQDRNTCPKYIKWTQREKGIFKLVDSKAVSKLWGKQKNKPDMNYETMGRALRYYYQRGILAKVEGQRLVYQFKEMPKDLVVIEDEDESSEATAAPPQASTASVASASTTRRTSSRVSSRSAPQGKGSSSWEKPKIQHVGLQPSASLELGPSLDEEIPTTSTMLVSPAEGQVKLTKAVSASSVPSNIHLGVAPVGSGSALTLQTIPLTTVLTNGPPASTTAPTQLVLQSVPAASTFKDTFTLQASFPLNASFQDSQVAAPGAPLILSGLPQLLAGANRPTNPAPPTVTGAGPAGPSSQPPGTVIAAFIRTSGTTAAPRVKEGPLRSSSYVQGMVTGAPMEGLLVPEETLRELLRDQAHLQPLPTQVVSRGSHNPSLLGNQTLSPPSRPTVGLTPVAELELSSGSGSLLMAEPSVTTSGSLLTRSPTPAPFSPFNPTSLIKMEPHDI
How it was run: as §1

[14] = molecular target: T9, ELK4 (Homo sapiens, UniProt P28324-2 1-405)
T9 sequence: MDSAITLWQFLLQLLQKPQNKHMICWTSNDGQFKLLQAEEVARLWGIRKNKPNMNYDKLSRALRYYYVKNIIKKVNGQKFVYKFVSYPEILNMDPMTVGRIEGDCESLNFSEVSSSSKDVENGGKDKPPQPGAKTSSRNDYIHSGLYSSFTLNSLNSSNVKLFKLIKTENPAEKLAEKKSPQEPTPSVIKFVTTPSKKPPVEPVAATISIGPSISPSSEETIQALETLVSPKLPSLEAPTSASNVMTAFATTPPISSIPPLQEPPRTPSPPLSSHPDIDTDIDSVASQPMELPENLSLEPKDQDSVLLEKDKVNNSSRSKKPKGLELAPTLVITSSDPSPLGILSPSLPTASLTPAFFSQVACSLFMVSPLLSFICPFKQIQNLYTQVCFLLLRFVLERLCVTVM
How it was run: as §1

[15] = molecular target: T10, ETV2 (Homo sapiens, UniProt O00321 1-342)
T10 sequence: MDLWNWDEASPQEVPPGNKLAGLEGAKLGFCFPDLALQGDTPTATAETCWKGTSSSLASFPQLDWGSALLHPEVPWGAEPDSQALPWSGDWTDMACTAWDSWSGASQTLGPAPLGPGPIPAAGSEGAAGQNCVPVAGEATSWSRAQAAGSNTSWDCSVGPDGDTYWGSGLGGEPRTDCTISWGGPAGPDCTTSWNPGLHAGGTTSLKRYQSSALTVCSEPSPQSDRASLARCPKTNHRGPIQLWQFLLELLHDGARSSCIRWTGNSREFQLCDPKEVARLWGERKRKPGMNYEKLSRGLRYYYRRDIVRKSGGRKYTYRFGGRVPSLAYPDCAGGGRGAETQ
How it was run: as §1

[16] = molecular target: T11, ELF3 (Homo sapiens, UniProt P78545 1-371)
T11 sequence: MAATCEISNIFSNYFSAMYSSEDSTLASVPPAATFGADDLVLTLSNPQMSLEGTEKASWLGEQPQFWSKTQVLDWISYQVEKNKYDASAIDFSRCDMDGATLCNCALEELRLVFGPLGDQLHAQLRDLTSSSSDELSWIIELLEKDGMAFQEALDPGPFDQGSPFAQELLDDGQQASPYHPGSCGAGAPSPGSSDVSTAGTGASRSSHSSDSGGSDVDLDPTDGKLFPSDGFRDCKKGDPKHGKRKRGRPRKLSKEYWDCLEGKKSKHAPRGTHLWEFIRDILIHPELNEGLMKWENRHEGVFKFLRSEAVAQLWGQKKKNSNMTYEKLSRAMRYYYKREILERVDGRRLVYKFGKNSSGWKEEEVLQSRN
How it was run: as §1

[17] = molecular target: ETV1 (Homo sapiens, UniProt P50549 1-477)
Sequence of ETV1 (P50549 whole entry): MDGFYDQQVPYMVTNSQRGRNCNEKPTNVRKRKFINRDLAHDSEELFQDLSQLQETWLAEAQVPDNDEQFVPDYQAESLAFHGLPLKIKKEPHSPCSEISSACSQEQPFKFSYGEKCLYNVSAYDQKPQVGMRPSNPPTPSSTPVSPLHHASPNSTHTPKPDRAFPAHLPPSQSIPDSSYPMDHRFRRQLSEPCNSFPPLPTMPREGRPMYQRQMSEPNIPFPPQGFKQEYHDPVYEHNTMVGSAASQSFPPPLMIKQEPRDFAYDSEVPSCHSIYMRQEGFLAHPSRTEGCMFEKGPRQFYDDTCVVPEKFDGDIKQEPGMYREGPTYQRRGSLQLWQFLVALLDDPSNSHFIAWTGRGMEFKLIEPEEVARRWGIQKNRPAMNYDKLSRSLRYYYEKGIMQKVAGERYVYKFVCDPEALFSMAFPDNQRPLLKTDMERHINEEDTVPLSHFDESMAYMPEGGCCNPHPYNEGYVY
How it was run: as §1

Sequence | binding signal [1] | binding signal [2] | binding signal [3] | binding signal [4] | binding signal [5] | binding signal [6] | binding signal [7] | binding signal [8] | binding signal [9] | binding signal [10] | binding signal [11] | binding signal [12] | binding signal [13] | binding signal [14] | binding signal [15] | binding signal [16] | binding signal [17]
CCCACA | 1.13 fold enrichment (6-mer frequency, TF over GST control) | 1.12 fold enrichment (6-mer frequency, TF over GST control) | 1.26 fold enrichment (6-mer frequency, TF over GST control) | 1.07 fold enrichment (6-mer frequency, TF over GST control) | 1.17 fold enrichment (6-mer frequency, TF over GST control) | 1.12 fold enrichment (6-mer frequency, TF over GST control) | 1.08 fold enrichment (6-mer frequency, TF over GST control) | 1.1 fold enrichment (6-mer frequency, TF over GST control) | 1.08 fold enrichment (6-mer frequency, TF over GST control) | 1.17 fold enrichment (6-mer frequency, TF over GST control) | 1.14 fold enrichment (6-mer frequency, TF over GST control) | 1.2 fold enrichment (6-mer frequency, TF over GST control) | 1.15 fold enrichment (6-mer frequency, TF over GST control) | 1.1 fold enrichment (6-mer frequency, TF over GST control) | 1.1 fold enrichment (6-mer frequency, TF over GST control) | 1.14 fold enrichment (6-mer frequency, TF over GST control) | 1.07 fold enrichment (6-mer frequency, TF over GST control)
CACAAT | 1.12 fold enrichment (6-mer frequency, TF over GST control) | 1.07 fold enrichment (6-mer frequency, TF over GST control) | 1.12 fold enrichment (6-mer frequency, TF over GST control) | 1.11 fold enrichment (6-mer frequency, TF over GST control) | 1.17 fold enrichment (6-mer frequency, TF over GST control) | 1.07 fold enrichment (6-mer frequency, TF over GST control) | 1.02 fold enrichment (6-mer frequency, TF over GST control) | 1.16 fold enrichment (6-mer frequency, TF over GST control) | 1.26 fold enrichment (6-mer frequency, TF over GST control) | 1.06 fold enrichment (6-mer frequency, TF over GST control) | 1.1 fold enrichment (6-mer frequency, TF over GST control) | 1.13 fold enrichment (6-mer frequency, TF over GST control) | 1.09 fold enrichment (6-mer frequency, TF over GST control) | 1.12 fold enrichment (6-mer frequency, TF over GST control) | 1.06 fold enrichment (6-mer frequency, TF over GST control) | 1.19 fold enrichment (6-mer frequency, TF over GST control) | 1.09 fold enrichment (6-mer frequency, TF over GST control)
